Results as given in PubChem BioAssay (EPA / NIEHS).
The source made the active and inactive calls. Rule for the calls: active = hit-call score of the fitted dose curve at least 0.9, where 1 is the maximum; inactive = score below 0.9.

Key:
[1] = read-out: Cyclin D2 (CCND2), CCND2 (gene 894); assay: LTEA_HepaRG_CCND2: Life Technologies and Expression Analysis (LTEA) Assay for Cyclin D2 (CCND2) using HepaRG (AID 2283449); settings: mRNA level, 48 h; actives raise or lower the signal;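 note: CCND2 transcript measured by TaqMan qRT-PCR and normalised to three housekeeping genes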
In short: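 Chemicals in 0.5% DMSO, eight half-log concentrations from 100 uM top, were applied in duplicate for 48 h to human HepaRG cells in serum-free induction medium. CCND2 mRNA by TaqMan qRT-PCR, normalised to ACTB/GAPDH/POLR2A; bidirectional fit versus DMSO.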

[2] = read-out: Cyclin Dependent Kinase Inhibitor 1A (CDKN1A), CDKN1A (gene 1026); assay: LTEA_HepaRG_CDKN1A: Life Technologies and Expression Analysis (LTEA) Assay for Cyclin Dependent Kinase Inhibitor 1A (CDKN1A) using HepaRG (AID 2283450); settings: mRNA level, 48 h; actives raise or lower the signal
In short: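 Gain or loss of CDKN1A transcript is scored by bidirectional fitting against 0.5% DMSO vehicle. Human HepaRG cultures receive chemicals for 48 h across an 8-point series peaking at 100 uM; expression comes from qRT-PCR.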

[3] = read-out: Cyclin D1 (CCND1), CCND1 (gene 595); assay: LTEA_HepaRG_CCND1: Life Technologies and Expression Analysis (LTEA) Assay for Cyclin D1 (CCND1) using HepaRG (AID 2283451); settings: mRNA level, 48 h; actives raise or lower the signal
In short: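 Expression change is measured by qRT-PCR in HepaRG cells after 48 h treatment across eight concentrations topping at 100 uM, with duplicate wells and DMSO (0.5%) serving as baseline for bidirectional fitting.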

[4] = read-out: catalase (CAT), CAT (gene 847); assay: LTEA_HepaRG_CAT: Life Technologies and Expression Analysis (LTEA) Assay for catalase (CAT) using HepaRG (AID 2283452); settings: mRNA level, 48 h; actives raise or lower the signal;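 for AC50: TaqMan qRT-PCR signal normalized to ACTB GAPDH and POLR2A housekeeping genes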
In short: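 HepaRG cells in serum-free induction medium, 0.5% DMSO vehicle, exposed 48 h in duplicate over 8 half-log concentrations from 100 uM. CAT mRNA measured by qRT-PCR, normalized to ACTB, GAPDH, POLR2A; bidirectional fit versus DMSO.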

[5] = read-out: flavin-containing dimethylaniline monooxygenases 3 (FMO3), FMO3 (gene 2328); assay: LTEA_HepaRG_FMO3: Life Technologies and Expression Analysis (LTEA) Assay for flavin-containing dimethylaniline monooxygenases 3 (FMO3) using HepaRG (AID 2283453); settings: mRNA level, 48 h; actives raise or lower the signal
In short: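 HepaRG, 48 h exposure, 8-pt half-log series from 100 uM, 0.5% DMSO vehicle, duplicates; FMO3 transcript by Fluidigm TaqMan qRT-PCR, housekeeping-normalized; gain/loss fit vs DMSO.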

[6] = read-out: Cytochrome P450 (CYP1A1), CYP1A1 (gene 1543); assay: LTEA_HepaRG_CYP1A1: Life Technologies and Expression Analysis (LTEA) Assay for Cytochrome P450 (CYP1A1) using HepaRG (AID 2283454); settings: mRNA level, 48 h; actives raise or lower the signal
In short: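 Using HepaRG cultures with 0.5% DMSO as vehicle, eight-concentration exposures (max 100 uM) lasted 48 h. Transcript levels were measured by TaqMan qRT-PCR and normalized to ACTB, GAPDH and POLR2A.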

[7] = read-out: CFLAR gene, CFLAR (gene 8837); assay: LTEA_HepaRG_CFLAR: Life Technologies and Expression Analysis (LTEA) Assay for CFLAR gene using HepaRG (AID 2283455); settings: mRNA level, 48 h; actives raise or lower the signal
In short: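 Differentiated HepaRG cells in serum-free induction medium were exposed 48 h in duplicate to eight half-log concentrations up to 100 uM in 0.5% DMSO; mRNA measured by TaqMan qRT-PCR, normalized to ACTB, GAPDH, POLR2A; bidirectional fitting versus DMSO.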

[8] = read-out: growth arrest and DNA damage 45 (GADD45A), GADD45A (gene 1647); assay: LTEA_HepaRG_GADD45A: Life Technologies and Expression Analysis (LTEA) Assay for growth arrest and DNA damage 45 (GADD45A) using HepaRG (AID 2283458); settings: mRNA level, 48 h; actives raise or lower the signal
In short: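 Human HepaRG liver cells are treated in duplicate for 48 h with chemicals in 0.5% DMSO, highest concentration 100 uM. Expression is read by qRT-PCR and analyzed in both directions against vehicle.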

[9] = read-out: Forkhead box O3 (FOXO3), FOXO3 (gene 2309); assay: LTEA_HepaRG_FOXO3: Life Technologies and Expression Analysis (LTEA) Assay for Forkhead box O3 (FOXO3) using HepaRG (AID 2283459); settings: mRNA level, 48 h; actives raise or lower the signal
In short: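 Differentiated human HepaRG cells, 48 h post-plating, exposed in duplicate for 48 h in serum-free induction medium; 8-point half-log series from 100 uM in 0.5% DMSO. FOXO3 mRNA by TaqMan qRT-PCR, normalized to ACTB/GAPDH/POLR2A; bidirectional fit versus DMSO.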

[10] = read-out: ABC Transporter (ABCB1), ABCB1 (gene 5243); assay: LTEA_HepaRG_ABCB1: Life Technologies and Expression Analysis (LTEA) Assay for ABC Transporter (ABCB1) using HepaRG (AID 2283460); settings: mRNA level, 48 h; actives raise or lower the signal
In short: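 HepaRG cells exposed in duplicate for 48 h in serum-free induction medium to eight half-log concentrations up to 100 uM in 0.5% DMSO. ABCB1 mRNA quantified by qRT-PCR, normalised to ACTB, GAPDH and POLR2A; fitted bidirectionally versus DMSO.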

[11] = read-out: growth arrest and DNA damage 45 (GADD45B), GADD45B (gene 4616); assay: LTEA_HepaRG_GADD45B: Life Technologies and Expression Analysis (LTEA) Assay for growth arrest and DNA damage 45 (GADD45B) using HepaRG (AID 2283461); settings: mRNA level, 48 h; actives raise or lower the signal
In short: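 Human HepaRG monolayers receive chemicals for 48 h at eight half-log concentrations, highest 100 uM, in 0.5% DMSO. Expression is measured by TaqMan qRT-PCR and normalized to ACTB, GAPDH and POLR2A.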

[12] = read-out: ABC Transporter (ABCC3), ABCC3 (gene 8714); assay: LTEA_HepaRG_ABCC3: Life Technologies and Expression Analysis (LTEA) Assay for ABC Transporter (ABCC3) using HepaRG (AID 2283462); settings: mRNA level, 48 h; actives raise or lower the signal
In short: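 Transcriptional change of ABCC3 in HepaRG after 48 h treatment, determined by qRT-PCR normalized to endogenous controls. Concentrations spanned eight half-log steps to 100 uM in 0.5% DMSO.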

[13] = read-out: ABC Transporter (ABCB11), ABCB11 (gene 8647); assay: LTEA_HepaRG_ABCB11: Life Technologies and Expression Analysis (LTEA) Assay for ABC Transporter (ABCB11) using HepaRG (AID 2283463); settings: mRNA level, 48 h; actives raise or lower the signal
In short: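 Differentiated human HepaRG cells in serum-free induction medium, dosed in duplicate for 48 h. Eight-point half-log series from 100 uM in 0.5% DMSO; ABCB11 mRNA by qRT-PCR, normalized to ACTB, GAPDH, POLR2A, fitted bidirectionally versus DMSO.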

[14] = read-out: Broad substrate specificity ATP-binding cassette transporter ABCG2 (Homo sapiens) (UniProt Q9UNQ0); assay: LTEA_HepaRG_ABCG2: Life Technologies and Expression Analysis (LTEA) Assay for ABC Transporter (ABCG2) using HepaRG (AID 2283465); settings: mRNA level, 48 h; actives raise or lower the signal
In short: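 Differentiated HepaRG cells were exposed for 48 h in serum-free induction medium to 8 half-log concentrations, top 100 uM, in 0.5% DMSO. ABCG2 mRNA was measured by qRT-PCR, normalized to ACTB, GAPDH and POLR2A, with bidirectional fitting versus DMSO.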

[15] = read-out: ATP-citrate lyase (ACLY), ACLY (gene 47); assay: LTEA_HepaRG_ACLY: Life Technologies and Expression Analysis (LTEA) Assay for ATP-citrate lyase (ACLY) using HepaRG (AID 2283466); settings: mRNA level, 48 h; actives raise or lower the signal
In short: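 Differentiated HepaRG cells exposed 48 h in serum-free induction medium to eight half-log concentrations up to 100 uM in 0.5% DMSO, duplicates. Transcript measured by Fluidigm TaqMan qRT-PCR, normalized to ACTB, GAPDH, POLR2A; bidirectional fit versus DMSO.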

[16] = read-out: Alkaline Phosphatase, Placental (ALPP) gene, ALPP (gene 250); assay: LTEA_HepaRG_ALPP: Life Technologies and Expression Analysis (LTEA) Assay for Alkaline Phosphatase, Placental (ALPP) gene using HepaRG (AID 2283468); settings: mRNA level, 48 h; actives raise or lower the signal
In short: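 Using human liver HepaRG cells, chemicals are tested in duplicate over 48 h at half-log concentrations topping at 100 uM; phenobarbital 1 mM serves as induction control. ALPP mRNA change by qRT-PCR, bidirectional fit against vehicle.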

[17] = CEETOX_H295R_TESTO: CeeTox H295R High-throughput Steroidogenesis Assay for Testosterone (TESTO) (AID 2283457); settings: actives raise or lower the signal
In short: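 Steroidogenesis in H295R cells following OECD 456 with minor changes; 48 h exposure. Medium testosterone by HPLC-MS/MS, DMSO as baseline, with MTT viability run in parallel.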

[18] = read-out: Peroxisomal acyl-coenzyme A oxidase 1 (ACOX1) gene, ACOX1 (gene 51); assay: LTEA_HepaRG_ACOX1: Life Technologies and Expression Analysis (LTEA) Assay for Peroxisomal acyl-coenzyme A oxidase 1 (ACOX1) gene using HepaRG (AID 2283467); settings: mRNA level, 48 h; actives raise or lower the signal
In short: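 HepaRG cells, plated 48 h then switched to serum-free induction medium, were exposed in duplicate for 48 h to 8-point half-log concentrations up to 100 uM in 0.5% DMSO. ACOX1 mRNA was measured by qRT-PCR, normalized to ACTB/GAPDH/POLR2A, and fitted bidirectionally versus DMSO.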

[19] = read-out: ABC Transporter (ABCC2), ABCC2 (gene 1244); assay: LTEA_HepaRG_ABCC2: Life Technologies and Expression Analysis (LTEA) Assay for ABC Transporter (ABCC2) using HepaRG (AID 2283464); settings: mRNA level, 48 h; actives raise or lower the signal
In short: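 After plating and 48 h culture, HepaRG medium is replaced with serum-free induction medium and chemicals are added (8 concentrations, max 100 uM, 0.5% DMSO) for 48 h. Total RNA then undergoes qRT-PCR for ABCC2 with housekeeping normalization.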

Measured: AC50

Chain of Broad substrate specificity ATP-binding cassette transporter ABCG2 (Homo sapiens) (Q9UNQ0 whole entry, looked up): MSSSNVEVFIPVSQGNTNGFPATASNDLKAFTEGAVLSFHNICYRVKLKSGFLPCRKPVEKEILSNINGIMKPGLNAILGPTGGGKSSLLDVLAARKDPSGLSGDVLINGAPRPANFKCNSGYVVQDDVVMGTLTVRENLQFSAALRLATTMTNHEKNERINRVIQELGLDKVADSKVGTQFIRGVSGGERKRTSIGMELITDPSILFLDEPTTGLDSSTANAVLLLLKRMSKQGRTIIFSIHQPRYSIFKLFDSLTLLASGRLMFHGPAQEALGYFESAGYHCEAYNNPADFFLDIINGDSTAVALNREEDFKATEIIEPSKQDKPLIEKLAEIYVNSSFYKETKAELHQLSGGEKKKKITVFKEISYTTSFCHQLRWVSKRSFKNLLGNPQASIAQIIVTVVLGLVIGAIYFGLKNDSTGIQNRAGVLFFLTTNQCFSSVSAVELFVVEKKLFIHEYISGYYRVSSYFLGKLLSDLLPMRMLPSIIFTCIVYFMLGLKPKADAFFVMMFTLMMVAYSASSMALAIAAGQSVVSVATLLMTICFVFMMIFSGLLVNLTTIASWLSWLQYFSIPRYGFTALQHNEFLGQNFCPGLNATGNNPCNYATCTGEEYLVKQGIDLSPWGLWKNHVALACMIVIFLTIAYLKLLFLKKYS

CC(C)(C)OOC(C)(C)C
not listed: [17] | [18] | [19]
inactive: all other assays above

CCOP(=S)(Oc1ccc([N+](=O)[O-])cc1)c1ccccc1 (centres undefined)
active: [6] 14.3 µM | [10] 4.56 µM | [14] 12.7 µM | [16] 50 µM
not listed: [9] | [17] | [18] | [19]
inactive: all other assays above

CCOS(=O)(=O)OCC
not listed: [9] | [17] | [18] | [19]
inactive: all other assays above

CCNc1nc(Cl)nc(NC(C)(C)C)n1
active: [6] 22.7 µM | [10] 7.02 µM | [16] 9.92 µM
not listed: [9] | [18] | [19]
inactive: all other assays above

O=C(O)C(Cl)Cl
not listed: [9] | [17] | [18] | [19]
inactive: all other assays above

c1cc2c3c(cccc3c1)CC2
active: [2] 0.387 µM | [6] 72.4 µM
not listed: [9] | [17] | [18] | [19]
inactive: all other assays above

CCCCN(CCCC)SN(C)C(=O)Oc1cccc2c1OC(C)(C)C2
active: [6] 50 µM | [10] 23.2 µM
not listed: [9] | [17] | [19]
inactive: all other assays above

CCC1(c2ccccc2)C(=O)N=C(O)NC1=O (centres undefined)
active: [6] 64.3 µM
not listed: [9] | [17] | [18]
inactive: all other assays above

Nc1ccc(Cl)cc1
active: [6] 28 µM
not listed: [9] | [17] | [18] | [19]
inactive: all other assays above

[N-]=[N+]=[N-]
active: [2] 74.9 µM | [4] 82.9 µM | [5] 88.5 µM | [8] 88.1 µM | [12] 69.3 µM | [14] 34.4 µM | [15] 73.4 µM
not listed: [9] | [17] | [18] | [19]
inactive: all other assays above
